About 7,900 targets were measured; listed, in parts, are those with a hit and a random draw of the rest. About 0.6% of all pairs of compound and target were hits.
What was measured:
Test in all cases: log2 fold change, soluble protein after heating vs DMSO (PISA); higher = thermal stabilisation; K562 cells, 10 uM, 30 min; active = over 0.2 and 3.5 SD of the protein, either way, in both replicates (recomputed)
[1] = compound: C1=CC=C(C=C1)[C@H](COC2=CC3=C(C=C2)NC(=O)N3)NC(=O)C4=CC=CN(C4=O)CC5=CC(=C(C=C5)F)F
Summary of the method: (§1)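 Aliquots of K562 cells (2×10^6 cells/mL) treated with 10 μM compound for 30 min were heated for 3 min over 48°C-58°C. After pooling and extraction in PBS with 0.5% NP-40 at 4°C, soluble protein from a 21,000xg, 90 min spin was quantified by TMTpro 16plex LC-MS/MS with channel sums equalised. Thermal stability is expressed against control samples, from duplicates, as a log2 fold change.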

[2] = compound: CC1=C(SC2=C1C(=N[C@H](C3=NN=C(N32)C)CC(=O)N)C4=CC=C(C=C4)Cl)C
Summary of the method: as §1

[3] = compound: CC1=C2C(=CC=C1)N=C(N(C2=O)C3=CC=CC=C3C)CN4C=NC5=C(N=CN=C54)N
Summary of the method: as §1

[4] = compound: Cc1sc2c(c1C)C(c1ccc(Cl)cc1)=N[C@@H](CC(=O)OC(C)(C)C)c1nnc(C)n1-2
Summary of the method: as §1

[5] = compound: c1ccc([C@@H]2C[C@H]2NC2CCNCC2)cc1
Summary of the method: as §1

Measured: log2 fold change

RPS16 (UniProt P62249)
inactive: [1] 0.049 | [2] -0.149 | [3] -0.192 | [4] 0.043 | [5] -0.003

RPA3 (UniProt P35244)
Sequence of UniProt P35244 (P35244 whole entry, looked up): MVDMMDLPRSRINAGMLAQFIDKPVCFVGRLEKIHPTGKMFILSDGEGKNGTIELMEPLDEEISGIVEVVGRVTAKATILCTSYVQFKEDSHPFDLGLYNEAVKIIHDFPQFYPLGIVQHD
inactive: [1] 0.008 | [2] 0.09 | [3] -0.055 | [4] -0.146 | [5] -0.03

SEC23A (UniProt Q15436)
Sequence of UniProt Q15436 (Q15436 whole entry, looked up): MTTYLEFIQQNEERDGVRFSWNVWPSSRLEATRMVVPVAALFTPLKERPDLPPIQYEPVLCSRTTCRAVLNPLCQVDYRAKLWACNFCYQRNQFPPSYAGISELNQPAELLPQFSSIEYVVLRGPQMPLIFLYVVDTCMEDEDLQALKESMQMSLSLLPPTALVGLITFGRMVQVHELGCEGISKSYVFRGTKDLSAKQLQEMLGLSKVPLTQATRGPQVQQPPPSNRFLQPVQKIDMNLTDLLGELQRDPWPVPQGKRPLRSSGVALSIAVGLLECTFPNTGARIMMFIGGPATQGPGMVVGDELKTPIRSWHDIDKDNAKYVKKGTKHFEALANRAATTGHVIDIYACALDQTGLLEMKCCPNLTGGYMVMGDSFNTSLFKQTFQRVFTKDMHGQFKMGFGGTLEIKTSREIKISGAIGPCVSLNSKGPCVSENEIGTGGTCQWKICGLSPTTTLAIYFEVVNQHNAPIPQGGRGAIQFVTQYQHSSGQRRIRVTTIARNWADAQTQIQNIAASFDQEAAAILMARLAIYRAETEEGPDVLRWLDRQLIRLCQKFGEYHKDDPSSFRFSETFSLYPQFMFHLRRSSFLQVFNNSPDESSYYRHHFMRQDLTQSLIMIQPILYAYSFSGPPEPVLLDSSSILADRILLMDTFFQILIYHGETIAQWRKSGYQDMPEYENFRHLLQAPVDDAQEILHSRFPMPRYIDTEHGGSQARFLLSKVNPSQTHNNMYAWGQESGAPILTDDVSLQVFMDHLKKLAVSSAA
inactive: [1] 0.006 | [2] 0.052 | [3] 0.078 | [4] 0.027 | [5] 0.075

SETMAR (UniProt Q53H47)
Sequence of UniProt Q53H47 (Q53H47 whole entry, looked up): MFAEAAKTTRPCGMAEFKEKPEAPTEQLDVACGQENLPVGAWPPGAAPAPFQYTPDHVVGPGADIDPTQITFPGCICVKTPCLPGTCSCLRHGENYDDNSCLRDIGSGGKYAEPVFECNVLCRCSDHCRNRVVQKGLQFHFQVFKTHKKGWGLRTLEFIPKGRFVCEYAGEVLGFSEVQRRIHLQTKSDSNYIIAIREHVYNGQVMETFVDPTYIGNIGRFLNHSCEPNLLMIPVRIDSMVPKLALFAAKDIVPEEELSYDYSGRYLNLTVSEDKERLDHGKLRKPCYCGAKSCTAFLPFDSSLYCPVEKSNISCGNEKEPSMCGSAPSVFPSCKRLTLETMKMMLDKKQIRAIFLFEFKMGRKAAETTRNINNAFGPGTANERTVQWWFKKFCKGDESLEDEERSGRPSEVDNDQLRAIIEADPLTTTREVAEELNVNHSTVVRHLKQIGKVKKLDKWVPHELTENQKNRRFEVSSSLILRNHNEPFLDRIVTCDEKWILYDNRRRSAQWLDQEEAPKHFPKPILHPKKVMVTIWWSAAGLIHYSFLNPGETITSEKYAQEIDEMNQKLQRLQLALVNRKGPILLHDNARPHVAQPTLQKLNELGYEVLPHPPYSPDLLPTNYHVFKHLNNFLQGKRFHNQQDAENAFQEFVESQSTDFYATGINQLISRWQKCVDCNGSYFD
inactive: [1] 0.001 | [2] 0.096 | [3] 0.033 | [4] -0.031 | [5] -0.02

SCO2 (UniProt O43819)
Sequence of UniProt O43819 (O43819 whole entry, looked up): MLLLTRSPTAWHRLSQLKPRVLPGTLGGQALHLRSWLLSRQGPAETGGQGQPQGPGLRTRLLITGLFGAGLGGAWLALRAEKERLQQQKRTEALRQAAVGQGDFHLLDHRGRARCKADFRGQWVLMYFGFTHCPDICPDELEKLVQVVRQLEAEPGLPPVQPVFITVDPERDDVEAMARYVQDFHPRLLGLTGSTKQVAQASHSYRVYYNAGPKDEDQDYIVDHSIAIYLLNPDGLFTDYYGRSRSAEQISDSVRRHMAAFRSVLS
inactive: [1] -0.03 | [2] -0.108 | [3] -0.041 | [4] -0.098 | [5] 0.023

RBM25 (UniProt P49756)
Sequence of UniProt P49756 (P49756 whole entry, looked up): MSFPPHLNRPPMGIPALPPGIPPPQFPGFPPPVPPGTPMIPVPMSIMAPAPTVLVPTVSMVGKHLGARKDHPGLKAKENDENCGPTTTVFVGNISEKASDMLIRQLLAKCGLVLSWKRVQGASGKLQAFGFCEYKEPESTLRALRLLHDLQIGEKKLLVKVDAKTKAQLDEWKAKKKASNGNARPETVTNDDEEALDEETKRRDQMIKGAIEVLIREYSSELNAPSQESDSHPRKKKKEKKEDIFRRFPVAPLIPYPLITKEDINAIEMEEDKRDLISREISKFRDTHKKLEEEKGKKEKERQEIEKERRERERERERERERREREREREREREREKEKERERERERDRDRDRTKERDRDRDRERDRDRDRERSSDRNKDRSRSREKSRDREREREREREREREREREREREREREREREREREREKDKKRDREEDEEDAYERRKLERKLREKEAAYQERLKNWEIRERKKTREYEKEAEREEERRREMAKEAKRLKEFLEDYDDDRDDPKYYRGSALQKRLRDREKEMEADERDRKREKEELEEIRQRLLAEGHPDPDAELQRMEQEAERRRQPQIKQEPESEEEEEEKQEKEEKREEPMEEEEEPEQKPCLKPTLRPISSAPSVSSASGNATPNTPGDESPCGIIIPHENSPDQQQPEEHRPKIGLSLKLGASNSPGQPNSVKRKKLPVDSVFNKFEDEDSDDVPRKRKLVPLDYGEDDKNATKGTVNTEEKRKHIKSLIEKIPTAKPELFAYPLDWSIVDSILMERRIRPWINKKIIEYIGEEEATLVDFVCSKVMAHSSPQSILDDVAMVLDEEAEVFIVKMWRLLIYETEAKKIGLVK
inactive: [1] -0.025 | [2] 0 | [3] 0.005 | [4] 0.051 | [5] 0.112

SIRT2 (UniProt Q8IXJ6)
inactive: [1] -0.075 | [2] 0.107 | [3] 0.105 | [4] 0.093 | [5] -0.016

RBM33 (UniProt Q96EV2)
inactive: [1] 0.002 | [2] -0.018 | [3] 0.029 | [4] -0.004 | [5] 0.012

RECQL (UniProt P46063)
Sequence of UniProt P46063 (P46063 whole entry, looked up): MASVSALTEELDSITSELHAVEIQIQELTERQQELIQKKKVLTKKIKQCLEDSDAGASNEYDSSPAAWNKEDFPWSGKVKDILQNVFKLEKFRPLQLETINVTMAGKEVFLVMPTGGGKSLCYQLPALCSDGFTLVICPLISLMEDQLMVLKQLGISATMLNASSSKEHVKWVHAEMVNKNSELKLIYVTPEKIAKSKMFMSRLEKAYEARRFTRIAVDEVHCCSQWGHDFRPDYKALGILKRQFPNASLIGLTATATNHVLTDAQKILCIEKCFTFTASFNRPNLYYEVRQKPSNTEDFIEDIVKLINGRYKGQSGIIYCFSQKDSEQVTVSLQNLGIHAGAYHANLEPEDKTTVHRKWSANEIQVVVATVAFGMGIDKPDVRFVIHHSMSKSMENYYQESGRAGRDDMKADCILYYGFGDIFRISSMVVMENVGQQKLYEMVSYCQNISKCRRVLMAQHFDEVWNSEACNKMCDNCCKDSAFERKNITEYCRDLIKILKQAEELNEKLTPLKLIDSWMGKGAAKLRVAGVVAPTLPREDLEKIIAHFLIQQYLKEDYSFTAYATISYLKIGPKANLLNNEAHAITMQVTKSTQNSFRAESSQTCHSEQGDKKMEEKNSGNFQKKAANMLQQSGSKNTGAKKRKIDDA
inactive: [1] -0.012 | [2] 0.087 | [3] 0.015 | [4] -0.029 | [5] -0.02

SGPL1 (UniProt O95470)
Sequence of UniProt O95470 (O95470 whole entry, looked up): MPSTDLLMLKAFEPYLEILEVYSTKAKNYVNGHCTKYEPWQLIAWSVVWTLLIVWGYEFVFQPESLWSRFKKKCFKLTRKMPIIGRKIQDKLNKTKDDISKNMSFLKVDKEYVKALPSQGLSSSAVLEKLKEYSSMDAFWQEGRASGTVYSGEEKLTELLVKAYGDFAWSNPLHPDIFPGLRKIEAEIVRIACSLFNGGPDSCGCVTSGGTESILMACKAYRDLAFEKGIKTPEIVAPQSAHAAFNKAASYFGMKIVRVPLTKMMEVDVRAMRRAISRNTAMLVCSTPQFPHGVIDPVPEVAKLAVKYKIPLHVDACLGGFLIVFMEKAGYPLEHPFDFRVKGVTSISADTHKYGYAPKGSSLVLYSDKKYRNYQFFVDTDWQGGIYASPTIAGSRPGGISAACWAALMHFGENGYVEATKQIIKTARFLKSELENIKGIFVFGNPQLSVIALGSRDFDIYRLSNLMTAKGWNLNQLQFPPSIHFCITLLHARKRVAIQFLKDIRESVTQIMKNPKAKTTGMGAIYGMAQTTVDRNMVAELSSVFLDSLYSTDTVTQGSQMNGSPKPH
inactive: [1] 0.041 | [2] -0.014 | [3] 0.005 | [4] 0.049 | [5] -0.004

RAC1 (UniProt P63000)
inactive: [1] -0.046 | [2] 0.017 | [3] -0.111 | [4] -0.098 | [5] 0.033

RAF1 isoform 2 (UniProt P04049)
Sequence of UniProt P04049 (P04049 whole entry, looked up): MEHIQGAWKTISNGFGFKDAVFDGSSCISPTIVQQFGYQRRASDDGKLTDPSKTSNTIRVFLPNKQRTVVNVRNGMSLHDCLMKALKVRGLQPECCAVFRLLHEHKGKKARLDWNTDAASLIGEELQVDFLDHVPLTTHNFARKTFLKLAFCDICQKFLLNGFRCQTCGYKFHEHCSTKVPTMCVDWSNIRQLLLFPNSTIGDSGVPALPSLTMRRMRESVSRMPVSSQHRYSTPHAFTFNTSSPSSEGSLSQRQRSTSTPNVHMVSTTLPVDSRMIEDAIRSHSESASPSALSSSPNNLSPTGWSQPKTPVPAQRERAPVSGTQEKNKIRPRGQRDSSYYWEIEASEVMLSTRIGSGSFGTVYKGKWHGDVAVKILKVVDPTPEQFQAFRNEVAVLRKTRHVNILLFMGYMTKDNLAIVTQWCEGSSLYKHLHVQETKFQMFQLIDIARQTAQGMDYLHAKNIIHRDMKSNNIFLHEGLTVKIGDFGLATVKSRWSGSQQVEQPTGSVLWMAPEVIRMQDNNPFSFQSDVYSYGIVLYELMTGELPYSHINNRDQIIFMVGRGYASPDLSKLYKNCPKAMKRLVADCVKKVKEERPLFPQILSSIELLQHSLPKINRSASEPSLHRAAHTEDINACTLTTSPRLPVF
inactive: [1] -0.08 | [2] 0.201 | [3] 0.222 | [4] -0.07 | [5] -0.105

RNPS1 (UniProt Q15287)
Sequence of UniProt Q15287 (Q15287 whole entry, looked up): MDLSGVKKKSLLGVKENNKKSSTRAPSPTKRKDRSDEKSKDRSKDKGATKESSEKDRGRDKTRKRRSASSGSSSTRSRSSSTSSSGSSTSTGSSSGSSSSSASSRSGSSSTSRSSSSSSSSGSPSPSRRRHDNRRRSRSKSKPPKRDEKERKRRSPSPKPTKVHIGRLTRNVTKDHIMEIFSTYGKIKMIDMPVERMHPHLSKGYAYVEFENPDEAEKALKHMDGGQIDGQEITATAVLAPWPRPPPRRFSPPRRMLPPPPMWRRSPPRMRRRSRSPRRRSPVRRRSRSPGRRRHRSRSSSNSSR
inactive: [1] -0.019 | [2] 0.001 | [3] 0.032 | [4] 0.119 | [5] 0.061
